Screens deposited in PubChem by National Center for Advancing Translational Sciences (NCATS).
G9a block: inhibitors of human histone lysine methyltransferase G9a | AID 504332 | Potency, µM (titrated, usually from 102 µM), without a hit: at the highest dose activity, negative = inhibition, actives largely listed as inhibitors | G9a H3K9 monomethylation, AlphaScreen, 2 h | actives 8.8% (n = 350,000); further: potency means the concentration at half of the fitted maximal effect; on the % scale 0 is the no-effect control and ±100 the full control effect; nearly all actives have a fitted effect of over 75% in size
Target sequence (Q96KQ7 913-1193 limits assumed): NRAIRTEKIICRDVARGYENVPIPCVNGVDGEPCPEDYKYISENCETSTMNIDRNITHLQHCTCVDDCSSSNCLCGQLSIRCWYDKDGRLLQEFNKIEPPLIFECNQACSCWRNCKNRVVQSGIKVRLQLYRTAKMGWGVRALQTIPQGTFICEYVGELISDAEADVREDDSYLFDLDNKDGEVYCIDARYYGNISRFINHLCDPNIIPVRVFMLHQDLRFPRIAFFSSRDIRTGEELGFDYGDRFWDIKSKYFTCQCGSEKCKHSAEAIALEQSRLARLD
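AlphaScreen detection with an anti-monomethyl H3K9 antibody quantified product after a 2 h room-temperature reaction containing 500 nM biotinylated H3K9 peptide, 20 µM SAM and 20 nM enzyme, which had been preincubated 15 min with compound.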
Six1-Eya2 inh: inhibitors of human Six1/Eya2 interaction; activity change, % (concentration not given with the values); AlphaScreen GST-Six1/His-Eya2 binding, biochemical; stronger effect = lower value; actives 0.56% (n = 360,000); AID 651725; Q15475+O00167; in the data active means activity change below about -65%; inconclusive means mostly about -30% to -63%; further: on the % scale 0 is the no-effect control and ±100 the full control effect
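AlphaScreen luminescence read after one hour at 37 °C in darkness. Pin-transferred compounds met GST-Six1 and His-Eya2 protein (5X stock 250 nM/500 nM) plus glutathione donor and Ni-chelate acceptor beads (5X, 50 ug/mL).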
JMJD2A Tudor: blocks the human JMJD2A Tudor domain; O75164; AlphaScreen JMJD2A-Tudor / H3K4me3 peptide binding; Potency, µM (highest dose often 114 µM), for inactives: top-dose activity change, negative = inhibition, most hits filed as inhibitors; actives 4.4% (n = 390,000); AID 504339; further: potency means the concentration at half of the fitted maximal effect; on the % scale 0 is the no-effect control and ±100 the full control effect; nearly all actives have a fitted effect of over 50% in size
BAZ2B block: blocks human BAZ2B; AlphaScreen BAZ2B-H3K14Ac peptide displacement; actives 4.4% (n = 360,000); Q9UIF8; Potency, µM (doses to about 114 µM), for inactives: at the highest dose activity change, negative = inhibition, hits mostly inhibitors; further: potency means the concentration at half of the fitted maximal effect; on the % scale 0 is the no-effect control and ±100 the full control effect; nearly all actives have a fitted effect of over 60% in size
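Compounds, titrated to a top concentration of 110 uM, were incubated 30 min at room temperature with preformed BAZ2B/acetyl-K14 H3 peptide complex (50 nM each). Proximity signal was measured by AlphaScreen after 20 min with beads.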
CtBP-E1A blk: CtBP/E1A binding inhibition | AlphaScreen GST-E1A/His-CtBP binding, 1536-well; stronger effect = lower value | activity change, % (no concentration beside the values) | actives 0.49% (n = 340,000); in the data active means activity change below about -65%; inconclusive means mostly about -30% to -63%; further: on the % scale 0 is the no-effect control and ±100 the full control effect
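AlphaScreen with 125 nM GST-E1A and 125 nM His-CtBP (5X stocks) in Tris pH 8.0, 300 mM NaCl, BSA, Tween 20, TCEP. Compounds preincubated 2 h at 37 deg C, then glutathione donor/nickel acceptor beads added for 1 h at 37 deg C in dark.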
HP1b chromo inh: blocks HP1-beta chromodomain binding to methylated histone tails. Potency, µM (highest dose often 114 µM), inactives show at the highest dose activity change, negative = inhibition, hits mostly inhibitors. AlphaScreen HP1-beta / biotin-H3K9me3 peptide binding. actives 0.56% (n = 390,000). P83916; further: potency means the concentration at half of the fitted maximal effect; nearly all actives have a fitted effect of over 70% in size
Target sequence (P83916 whole entry, looked up): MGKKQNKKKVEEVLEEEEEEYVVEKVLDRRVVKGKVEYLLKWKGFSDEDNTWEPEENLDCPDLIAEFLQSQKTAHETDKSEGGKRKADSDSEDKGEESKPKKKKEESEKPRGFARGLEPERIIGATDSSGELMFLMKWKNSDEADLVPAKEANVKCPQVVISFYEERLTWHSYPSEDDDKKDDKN
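AlphaScreen: HP1-beta (50 nM) preformed 30 min with biotin-H3(1-18)K9me3 peptide (50 nM) in PBS pH 7.4, 0.01% Tween-20. Compound added for 30 min at RT, then streptavidin donor/nickel chelate acceptor beads (10 ug/mL) for 30 min.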
Starred values were filed as active, the others as inactive; ? = inconclusive; . = no result given; [ ] = another dose, or the depositor's remark. Only some compounds are listed: those with a hit (about 10% of all), similar ones and a draw of the others. Unless noted, the call rests on the fitted dose curve; in most records, active means well fitted inhibition curve with a large enough effect; inconclusive means small, poorly fitted or top-dose-only effect; inactive means no such curve, though single readings can be large or run the other way.

SMILES	G9a block	Six1-Eya2 inh	JMJD2A Tudor	BAZ2B block	CtBP-E1A blk	HP1b chromo inh
CCOC(=O)NC(=O)CSc1ccc(S(=O)(=O)N2CCCCC2)cn1	.	-4	-8%	.	.	61%
O=C(NCc1ccco1)Nc1ccc(OC(F)(F)F)cc1	-2%	1	-11%	-19%	.	28%
O=S(=O)(Nc1cccc2cccnc12)c1ccccc1	42%	-66*	-15%	?	-84*	24%[57 µM]
CN(C)c1ccc(C2(c3ccc(N(C)C)cc3)OC(=O)c3cc(N)ccc32)cc1	16%[2.33 µM]	?	28µM*	18µM*	?	16µM*
CCOc1c(Br)cc(CNc2ccc3c(c2)OCCO3)cc1OC	3.2µM*	?	50µM*	35µM*	?	-81%
C=CCNCC(=O)Nc1sc2c(c1C(=O)Nc1ccc(OC)cc1OC)CCC2	.	-5	-31%	-5%	-2	16%
O=C(/C=C/c1ccco1)N1CCN(c2ccccc2)CC1	?	-4	0%	-28%	3	13%
Cc1ccc(S(=O)(=O)N2CCOCC2)cc1NC(=O)CSc1ncccn1	-27%	2	-7%	7%	-24	8%
COc1ccc(NC(=S)Nc2cccc(C(F)(F)F)c2)c(C)c1	8%	-2	-18%	-23%	8	19%
Cc1ccc(C(=O)N/C(=C/c2ccccc2)C(=O)NCc2ccncc2)cc1	33%[59 µM]	0	-5%	0%	5	35%
O=C(CCN1C(=O)/C(=C\C=C\c2ccccc2)SC1=S)Nc1ccc(C(=O)O)cc1	32µM*	-13	22µM*	16µM*	?	50µM*
COc1ccc(N=Nc2nc3cc(Br)c(Br)cc3n2C)c(OC)c1	?	?	32µM*	35µM*	10	45µM*
COc1ccc(NC(=O)CSc2ncnc3c2nnn3-c2ccc(F)cc2)c(OC)c1	39%	4	-8%	9%	4	35%
COC(=O)C1=C(C)N(Cc2ccco2)C(=O)N[C@H]1c1ccc(Br)cc1	50µM*	.	.	?	.	.
COc1ccc(C=NN=C2c3ccccc3-c3ccccc32)cc1OC	.	?	13µM*	.	-2	?
CC(=O)Nc1sc2c(c1C(c1ccccc1)N1CCOCC1)CCCC2 (stereo not drawn)	-21%[59 µM]	2	-32%	-10%	8	12%
COc1ccc(CCNC(=O)[C@@H](NC(=O)c2ccccc2F)C(C)C)cc1OC	3%	13	5%	-4%	-4	21%
Clc1ccccc1-c1nc(-n2ccnc2)c2ccccc2n1	-47%[0.501 µM]	.	.	.	.	.
Cc1nc(N)sc1C(=O)OCC(C)C	-10%	-4	-9%	-4%	0	26%
Cc1ccc(NC(=O)NC2CC(=O)N(c3ccc4c(c3)OCCO4)C2)c(C)c1 (stereo not drawn)	6%	3	-25%	-8%	0	-4%
Cc1csc2c(=O)sc(NC(=O)c3cccs3)nc12	?	-7	-28%	50µM*	-4	1%
O=[N+]([O-])c1ccc(O)c(/C=N/Nc2ncnc3c2cnn3-c2ccccc2)c1	3%	-14	79µM*	?	?	-10%
C[C@]12C=CC(=O)C=C1CC[C@@H]1[C@H]3C[C@@H](O)[C@](O)(C(=O)CO)[C@@]3(C)C[C@H](O)[C@]12F	6%[21.5 µM]	.	.	.	.	.
Cc1ccc(CCC(=O)Nc2ccc(C#N)cc2)o1	40µM*	-19	-3%	-38%	.	33%
CCN1C[C@@H]2[C@@H]3C(=O)N(C)C(=O)[C@@H]3[C@](C)(C1=O)N2C(=O)c1ccc(C(C)(C)C)cc1	.	3	-13%	.	11	34%
CCN(CC)S(=O)(=O)c1ccc(N2CCCC2)c(NC(=O)c2ccc(N3CCCC3=O)cc2)c1	35µM*	-9	-20%	-4%	-11	9%
CCN(CC)S(=O)(=O)c1ccc(N/N=C(\C)c2ccncc2)nc1	-6%	-7	-14%	3%	-7	7%
